Measured values from PubChem BioAssay (EPA / NIEHS).
Where “and” joins values, the source holds several entries; their conditions need not be identical. Equal entries are not always repeated. Records with an inconclusive call do not appear. Some structures have more than one record in an assay (separate samples or runs), and their calls can disagree. Calls of active or inactive are those of the source. How the source made its calls: active means hit-call score of the fitted dose curve at least 0.9, where 1 is the maximum; inconclusive means response in the unintended direction; inactive means score below 0.9.

The compounds below were run against rat CYP2D2, Cyp2d26 (gene 25053) (UniProt P10634) (assay: NVS_ADME_rCYP2D2: NovaScreen (NVS) CYP450-related Enzyme Activity (ADME) Assay for rat CYP2D2 (AID 2283124)).
Chain of rat CYP2D2, Cyp2d26 (gene 25053) (P10634 whole entry, looked up): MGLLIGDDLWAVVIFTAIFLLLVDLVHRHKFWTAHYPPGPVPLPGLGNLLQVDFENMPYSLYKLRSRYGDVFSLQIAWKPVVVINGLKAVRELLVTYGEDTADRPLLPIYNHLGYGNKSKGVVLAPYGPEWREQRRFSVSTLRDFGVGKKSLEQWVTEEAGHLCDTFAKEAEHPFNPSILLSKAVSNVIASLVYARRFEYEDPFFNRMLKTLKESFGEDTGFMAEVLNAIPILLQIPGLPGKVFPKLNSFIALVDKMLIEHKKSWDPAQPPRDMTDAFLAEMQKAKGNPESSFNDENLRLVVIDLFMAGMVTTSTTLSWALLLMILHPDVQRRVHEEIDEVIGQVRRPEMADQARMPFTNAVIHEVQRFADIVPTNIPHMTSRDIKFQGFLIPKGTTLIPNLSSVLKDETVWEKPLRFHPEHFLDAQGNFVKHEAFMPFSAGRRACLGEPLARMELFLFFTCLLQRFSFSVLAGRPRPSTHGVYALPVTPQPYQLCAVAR
Method: NVS_ADME_rCYP2D2 is a biochemical, single-readout assay that uses extracted gene-proteins in a cell-free assay. Measurements were taken 0.75 hour after chemical dosing in a 96-well plate.NVS_ADME_rCYP2D2 is one of one assay component(s) measured or calculated from the NVS_ADME_rCYP2D2 assay. It is designed to make measurements of enzyme activity, a form of enzyme reporter, as detected with fluorescence intensity signals by Fluorescence technology.Data from the assay component NVS_ADME_rCYP2D2 was analyzed into 1 assay endpoint. This assay endpoint, NVS_ADME_rCYP2D2, was analyzed in the positive analysis fitting direction relative to Acetonitrile as the negative control and baseline of activity. Using a type of enzyme reporter, loss-of-signal activity can be used to understand changes in the enzymatic activity as they relate to the gene Cyp2d2. Furthermore, this assay endpoint can be referred to as a primary readout, because this assay has produced multiple assay endpoints where this one serves a enzymatic activity function. To generalize the intended target to other relatable targets, this assay endpoint is annotated to the cyp intended target family, where the subfamily is xenobiotic metabolism.
Binding assays used specific radioligands (tritiated, iodinated) with non-radioactive competitive displacement ligands in agonist or antagonist protocols (as indicated) and various reference compounds and inhibitors to titrate specific binding to receptors and transporters. Most enzyme assays (CYPs, kinases, phosphatases, proteases, HDACs) used recombinant protein and specific substrates (fluorescence mostly, some colorimetric and radioactive) and inhibitors, followed by a biochemical separation of substrate and product. All assays for the biochemical HTS were initially run in duplicate at a single concentration (10 uM for CYP450 assays and 25 uM for all others). Assay-chemical combinations meeting a pre-defined threshold (e.g., 30% inhibition and other criteria defined below) were then run in singleton concentration-response format with maximum concentration of 20 uM for CYPs and 50 uM for all others. Each assay was run with positive and negative controls, and concurrent controls on every plate. The follow-up (secondary) screen tested active chemical-pairs in concentration series, as well as a few additional assays not tested in the primary screen, some selected negative inactives, and several cases re-run in the concentration series for confirmatory purposes.
For `CC1COC(Cn2cncn2)(c2ccc(Oc3ccc(Cl)cc3)cc2Cl)O1` (configuration not stated), the AC50 was 1.4 µM (active). For `COC(=O)C(C)Oc1ccc(Oc2ccc(Cl)cc2Cl)cc1` (configuration not stated), the outcome was “inactive” and the AC50 was 7.38 µM (active) and 10 µM (active). In the case of `CCCC1COC(Cn2cncn2)(c2ccc(Cl)cc2Cl)O1` (configuration not stated), the AC50 was 7.44 µM (active) and 7.78 µM (active). With `CCOP(=S)(OCC)SCn1c(=O)oc2cc(Cl)ccc21` the AC50 was 2.07 µM (active). For `CCOC(=O)C(Cl)Cc1cc(-n2nc(C)n(C(F)F)c2=O)c(F)cc1Cl` (configuration not stated), the outcome was “inactive”. For `Cc1ccc(-c2c(Cl)nc(C#N)n2S(=O)(=O)N(C)C)cc1`, the AC50 was 4.31 µM (active). For `CCOC(=O)CC(SP(=S)(OC)OC)C(=O)OCC` (configuration not stated), the AC50 was 6.28 µM (active). For `OC(c1ccc(Cl)cc1)(c1cncnc1)c1ccccc1Cl` (configuration not stated), the AC50 was 6.92 µM (active). In the case of `COc1ccc(C(c2ccc(OC)cc2)C(Cl)(Cl)Cl)cc1`, the outcome was “inactive”. `CCCN(CCC)c1c([N+](=O)[O-])cc(S(N)(=O)=O)cc1[N+](=O)[O-]` was tested, and the AC50 was 1.3 µM (active). `C#CCOS(=O)OC1CCCCC1Oc1ccc(C(C)(C)C)cc1` (configuration not stated) was tested, and the AC50 was 10 µM (active).
